Ba/F3 V617F tox: reduced viability of JAK2V617F-dependent Ba/F3 cells, primary screen, JAK2V617F inhibitor project, cell-based, Ba/F3 EpoR-JAK2V617F, luminescence. inhibition, % at 5.6 µM. actives 1.1% (n = 220,000). ATP luminescence;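 active = inhibition above the campaign mean plus 3 SD over all tested compounds, cut at about 24% in these data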;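 also: cytokine-independent growth of Ba/F3 cells driven by EpoR plus mutant JAK2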
BaF3 parental: parental Ba/F3 cell viability inhibition, counter-screen for JAK2V617F inhibitor project, murine pro-B, CellTiter-Glo luminescence | CellTiter-Glo ATP luminescence | inhibition, % at 5.6 µM | actives 1.1% (n = 220,000);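 active = inhibition above a per-campaign cutoff, the mean inhibition of all tested compounds plus 3 SD, cut at about 27% in these data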
KLF5 inh: KLF5 expression inhibitors, primary screen, DLD-1 cells, luminescence; DLD-1 KLF5 promoter-luciferase reporter; inhibition, % at 5 µM; actives 0.23% (n = 290,000);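 active = inhibition above a per-plate limit of that plate's mean compound inhibition plus 3 SD, cut at about 60% in these data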;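 also: higher means less KLF5 promoter-driven luciferase light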
APP transl inh: inhibitors of APP translation via 5'UTR reporter, primary screen, APP 5'UTR luciferase, SH-SY5Y cells | SH-SY5Y APP 5'UTR-luciferase reporter, luminescence | inhibition, % at 2 µM | actives 0.82% (n = 190,000) | AID 1285, 2008;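 active = inhibition above a set limit, derived from the sample mean plus 3 SD, cut at about 45% in these data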
aSyn UTR inh: MLPCN primary screen, SNCA 5' untranslated region. alpha-synuclein 5'UTR reporter, inhibitor activity. inhibition, % (tested at 7.5 µM). actives 0.82% (n = 300,000); in the data active = inhibition above about 60%;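 also: H4 neuroglioblastoma cells stably carrying SNCA 5'UTR luciferase fusion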
IEC-6 tox-1: cytotoxicity in IEC-6 intestinal epithelial cells, primary screen, cytotoxicity control for KLF5 inhibitor project, cell-based, luminescence | IEC-6 cytotoxicity, luminescence viability | inhibition, % at 5 µM | actives 0.78% (n = 290,000)
BaF3 tox 2: parental Ba/F3 cell viability inhibition, counter-screen for JAK2V617F inhibitor project, murine pro-B, CellTiter-Glo luminescence | cells kept alive by added IL-3 | actives 31% (n = 580) | shares compounds with Ba/F3 V617F tox | inhibition, % at 5.6 µM;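 active = cell growth inhibition above the hit limit set in the earlier mutant JAK2 cell screen, cut at about 27% in these data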
JAK2V617F confrm: viability loss in Ba/F3 EpoR-JAK2V617F cells, confirmation, JAK2V617F inhibitor project, cell-based, luminescence, triplicate; shares compounds with Ba/F3 V617F tox; CellTiter-Glo luminescence; inhibition, % at 5.6 µM; actives 66% (n = 580);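 active = mean inhibition above the hit cutoff derived in the earlier primary screen, cut at about 25% in these data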;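 also: higher means lower luminescence from reduced cell ATP and viability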
KLF5 confirm: KLF5 expression inhibitors, confirmation, DLD-1 cells, luminescence | DLD-1 KLF5 promoter firefly luciferase reporter | actives 79% (n = 610) | shares compounds with KLF5 inh | inhibition, % at 4 µM | AID 1834, 2009;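 active = inhibition above a set limit taken from the earlier primary screen, cut at about 63% in these data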
IEC-6 tox-2: cytotoxicity in rat IEC-6 cells, cytotoxicity control for KLF5 inhibitor project, cell-based, luminescence, triplicate; shares compounds with KLF5 inh; IEC-6 rat intestinal cells, viability luminescence; inhibition, % at 4 µM; actives 56% (n = 610); AID 1905, 2009; in the data active = inhibition above about 23%;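 also: cells exposed to compounds for 48 hours before viability read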
IEC-6 cytotox cf: cytotoxic compounds in IEC-6 epithelial cells, confirmation, cytotoxicity control, cell-based, luminescence | shares compounds with IEC-6 tox-1 | IEC-6 rat intestinal epithelial viability | inhibition, % at 5 µM | actives 63% (n = 1,900) | AID 1907, 2009
A number is an active result; - = inactive; . = no result shown. This is a sample that favours compounds with a hit; in the whole collection about 2.2% have one here. Rule as the data show it, unless noted: active = inhibition above about 22%; inactive = the rest.

SMILES	Ba/F3 V617F tox	BaF3 parental	KLF5 inh	APP transl inh	aSyn UTR inh	IEC-6 tox-1	KLF5 confirm	IEC-6 tox-2	IEC-6 cytotox cf	others
O=C(CNC(=O)OCc1ccccc1)Nc1ccc(Br)cc1C(=O)c1ccccc1	-	-	-	-	-	-	.	.	.
CC1=C(C(=O)N2CCC3(CC2)OCCO3)C2(CCC(C)CC2)OC1=O (configuration not stated)	-	-	-	-	-	-	.	.	.
Cc1nn(Cc2ccccc2Cl)c(C)c1C(=O)OCC(=O)NC1CCCC(C)C1C (configuration not stated)	76	-	-	-	-	-	.	.	.	BaF3 tox 2=-;JAK2V617F confrm=-
COc1ccc(CNCCc2c[nH]c3ccccc23)c(OC)c1C	.	.	-	.	-	-	.	.	.
CC(=O)O[C@@]12CO[C@@H]1C[C@H](O)[C@@]1(C)C(=O)[C@H](O)C3=C(C)[C@@H](O)C[C@@](O)([C@@H](OC(=O)c4ccccc4)C12)C3(C)C (some centres not stated)	.	.	-	.	-	-	.	.	.
COc1cc(C)c(CNCCc2c[nH]c3ccccc23)cc1C	.	.	-	.	-	24	.	.	-
Cc1cc(N=Nc2ccccc2C)ccc1N	.	.	.	.	-	.	.	.	.
CCC12CN3CCN(CC(C3)/C1=N/NC(=O)c1ccncc1)C2	-	-	-	-	-	-	.	.	.
CC(C)NC(C)C(=O)C12CC3CC(CC(C3)C1)C2 (configuration not stated)	-	-	-	-	-	-	.	.	.
CCN1/C(=C\C=C\C2=[N+](CC)c3ccccc3C2(C)C)C(C)(C)c2ccccc21	99	93	84	93	104	64	104	64	70
CC(=O)OC(C)(C)/C=C/C(=O)C(C)(O)C1[C@H](O)C[C@@]2(C)C3CC=C4C(CC[C@@H](O)C4(C)C)[C@]3(CO)C(=O)C[C@]12C (some centres not stated)	.	.	90	.	86	99	93	96	97
CCn1nc(/C=C/c2ccccc2)nc2c(=O)n(C)c(=O)nc1-2	44	-	-	-	-	102	.	.	104	BaF3 tox 2=103;JAK2V617F confrm=99
O=C(Nc1nccs1)C(Cl)(Cl)Cl	-	-	-	-	-	-	.	.	.
CC[C@@]1(O)C(=O)OCc2c1cc1n(c2=O)Cc2cc3ccccc3nc2-1	98	93	62	.	116	97	94	75	72
O=c1[nH]c(=O)n(-c2ccccc2)c(O)c1/C=C1/C(c2ccccc2)=Nc2ccccc21	80	68	-	68	-	55	.	.	.
O=C(Nc1ccc(Cl)cc1)Nc1nccs1	85	79	-	60	-	68	.	.	60
O=C(c1ccccc1F)c1cn(CC(=O)N2CCCCC2)c2ccccc12	49	-	-	-	-	-	.	.	.	BaF3 tox 2=-;JAK2V617F confrm=-
COC12C(COC(N)=O)C3=C(C(=O)C(C)=C(N)C3=O)N1CC1C2N1C (configuration not stated)	29	-	-	.	-	-	.	.	.	BaF3 tox 2=50;JAK2V617F confrm=96
COc1c(C)cc(C(=O)C2CCCN(Cc3cccc(C)n3)C2)cc1C (configuration not stated)	-	-	-	-	-	-	.	.	.
CC(C)(C)NC(=O)Cn1cc(C(=O)c2ccccc2F)c2ccccc21	-	-	-	-	-	-	.	.	.
O=c1[nH]c2ccccc2c(=O)n1-c1ccc(Cl)cc1Cl	-	-	-	-	-	-	.	.	.
COc1cc2c(cc1OC)[C@@H]1C(=O)c3ccc4c(c3O[C@@H]1CO2)C[C@H](C(C)C)O4	71	65	-	.	-	35	.	.	25
C[C@@H]1CC[C@H]2[C@@H](C)C(=O)O[C@@H]3O[C@@]4(C)CC[C@@H]1[C@]32OO4	.	.	-	.	-	-	.	.	.
Brc1ccc2[nH]cc(/C=N/N3CCCCC3)c2c1	-	-	-	-	-	-	.	.	.
CC(C)[C@H]1C(=O)O[C@H](C(C)C)C(=O)N(C)[C@@H](C(C)C)C(=O)O[C@H](C(C)C)C(=O)N(C)[C@@H](C(C)C)C(=O)O[C@H](C(C)C)C(=O)N1C	98	77	70	-	86	89	-	-	54
SMILES	Ba/F3 V617F tox	BaF3 parental	KLF5 inh	APP transl inh	aSyn UTR inh	IEC-6 tox-1	KLF5 confirm	IEC-6 tox-2	IEC-6 cytotox cf	others
O=P(N1CCCCC1)(N1CCCCC1)C(Cl)(Cl)Cl	-	-	-	-	-	-	.	.	.
C/C=C(\C)C(=O)N[C@@H](c1ccccc1)[C@@H](O)C(=O)O[C@H]1C[C@@]2(O)[C@@H](OC(=O)c3ccccc3)C3[C@](C)(C(=O)[C@H](OC(C)=O)C(=C1C)C2(C)C)[C@@H](O)C[C@H]1OC[C@@]31OC(C)=O (some centres not stated)	.	.	64	.	104	88	88	78	72
CNC(C(=O)c1ccccc1)C(OC)c1cccc([N+](=O)[O-])c1 (configuration not stated)	-	-	-	.	-	-	.	.	.
CCCCCCC[n+]1ccc(-c2cc[n+](CCCCCCC)cc2)cc1	95	93	77	-	92	-	63	-	.
C[C@@H]1O[C@@H](O[C@H]2C[C@@H](O)[C@]3(CO)[C@H]4[C@H](O)C[C@]5(C)[C@@H](C6COC(=O)C6)CC[C@]5(O)[C@@H]4CC[C@]3(O)C2)[C@H](O)[C@H](O)[C@H]1O (some centres not stated)	-	-	64	93	115	-	71	-	.
CCC(C)C(NC(=O)CCCNC(=O)CCC(=O)OC1O[C@H]2OC3(C)CC[C@H]4[C@H](C)CCC(C1C)C24OO3)C(=O)O (some centres not stated)	.	.	83	.	-	34	84	41	26
Cc1nn(Cc2ccccc2Cl)c(C)c1C(=O)OCC(=O)NC1CCS(=O)(=O)C1 (configuration not stated)	-	-	-	-	-	-	.	.	.
